Results as given in PubChem BioAssay AID777 (Sanford-Burnham Center for Chemical Genomics, 2007).
Out of some 96,000 compounds screened, about 19,000 (20%) were called active.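 Rule for the calls: active = blocking of liver enzyme CYP2C9 beyond about 50% at 5 µM (limit read from the data); inactive = the rest.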 The list is a sample of the results.

These compounds were tested against Cytochrome P450 2C9 (Homo sapiens) (UniProt P11712) (assay: blockers of cytochrome P450 2C9 activity – biochemical, luminescence, ADME assay, primary screen (AID 777)). Conditions: CYP2C9 Supersomes, luciferin-H conversion, at 5 µM, hits give high values.
Cytochrome P450 2C9 (Homo sapiens), sequence (P11712 whole entry, looked up): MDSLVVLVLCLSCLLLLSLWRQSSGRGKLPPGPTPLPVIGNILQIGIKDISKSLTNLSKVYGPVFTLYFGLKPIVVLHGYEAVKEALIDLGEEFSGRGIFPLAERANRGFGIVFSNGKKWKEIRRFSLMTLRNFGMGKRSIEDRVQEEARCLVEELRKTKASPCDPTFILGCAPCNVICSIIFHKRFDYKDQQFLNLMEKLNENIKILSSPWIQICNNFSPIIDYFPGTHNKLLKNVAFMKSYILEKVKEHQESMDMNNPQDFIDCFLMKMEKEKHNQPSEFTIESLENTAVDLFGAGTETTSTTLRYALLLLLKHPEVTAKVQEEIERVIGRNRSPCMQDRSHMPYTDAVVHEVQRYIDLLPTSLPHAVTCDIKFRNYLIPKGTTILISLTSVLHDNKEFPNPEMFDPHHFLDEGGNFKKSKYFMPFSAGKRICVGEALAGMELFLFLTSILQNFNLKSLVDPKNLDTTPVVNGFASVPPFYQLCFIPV
In the case of `CCOC(=O)c1ccc(NC(=O)CSc2ncccn2)cc1`, the inhibition is reported as 34.5% (inactive).
For `O=C(OCN1C(=O)c2ccccc2C1=O)/C(=C\c1ccco1)NC(=O)c1ccccc1`, the inhibition was 14% (inactive).
For `O=C(CN1CCN(c2ccccc2F)CC1)c1ccc2c(c1)OCO2`, the inhibition was 74.2% (active).
In the case of `CCn1c(/C=C/c2ccc([N+](=O)[O-])o2)nc2ccccc2c1=O`, the inhibition is reported as -18% (inactive).
`COc1ccc(NC(=O)CSc2nc(NS(=O)(=O)c3ccc(C)cc3)cc(=O)[nH]2)cc1` was tested, and the inhibition was 91.7% (active).
`CSCCC(NC(N)=O)C(=O)N(C)CC(=O)Nc1ccc(C)cc1` (stereo not given) was tested, and the inhibition was -21.5% (inactive).
In the case of `CCOC(=O)C(C)Sc1nc2ccccc2c(=O)n1CC1CCCCC1` (stereo not given), the inhibition is reported as 78.8% (active).
With `CC1CN(C(=O)CN2C(=O)NC(C)(c3ccccc3)C2=O)CC(C)O1` (stereo not given) the inhibition was -27.2% (inactive).
In the case of `Cc1ccc(-c2nn(-c3ccccc3)cc2CN(Cc2ccccc2)C(=O)CCC(=O)O)o1`, the inhibition is reported as 65.1% (active).
`Cn1c(=O)c(C(=O)Nc2ncccn2)c(O)c2ccccc21` was tested, and the inhibition was -24.6% (inactive).
`Cc1ccc(S(=O)(=O)N2CCC(C(=O)N[C@@H](C)C(=O)NCc3ccccc3)CC2)cc1` was tested, and the inhibition was -9.2% (inactive).
`Cc1cc(Br)ccc1NC(=O)C1CCCO1` (stereo not given) was tested, and the inhibition was -2.8% (inactive).
With `CC1OC2C(OC1C)N(S(C)(=O)=O)CCN2S(C)(=O)=O` (stereo not given) the inhibition was -6.8% (inactive).
For `c1ccc2[nH]c(-c3nc4ccccc4[nH]3)nc2c1`, the inhibition was 16.1% (inactive).
With `CC(CN1CCOCC1)c1ccccc1` (stereo not given) the inhibition was 2.7% (inactive).
For `NC(=O)CCCC1=NS(=O)(=O)c2ccccc2N1`, the inhibition was 4.2% (inactive).
`CCCCOC(=O)Cn1c(=N)n(CCN(CC)CC)c2ccccc21` was tested, and the inhibition was -37.7% (inactive).
In the case of `O=C(Cn1nnc(-c2ccccc2)n1)NCc1ccc2c(c1)OCO2`, the inhibition is reported as 50.4% (active).
With `O=C(C(Cc1ccccc1)n1cccc1)N1CCN(C2CCCCC2)CC1` (stereo not given) the inhibition was 94% (active).
`Cc1ccc(CN2C(=O)CCC2C(=O)NCCCN2CCCCC2C)cc1` (stereo not given) was tested, and the inhibition was 0% (inactive).
`CCN(CC)C(=O)CSc1nc2ccccc2n1CC(=O)N1CCN(c2ccccc2OC)CC1` was tested, and the inhibition was 51.4% (active).
With `O=C(CCOc1ccccc1)NCc1ccccc1` the inhibition was 6.9% (inactive).
For `CCC1(C)N(O)C(C)(C)C(c2ccc(OC)cc2)=[N+]1[O-]` (stereo not given), the inhibition was 0.3% (inactive).
For `CCCCSc1nnc(-c2ccc(NC(=O)CC)cc2)n1C`, the inhibition was -15.8% (inactive).
`COC(=O)c1c(NC(=O)c2cccs2)sc2c1CCCC2` was tested, and the inhibition was 58.4% (active).
With `O=C(O)CCN1C(=O)CC2(CCCCC2)C1=O` the inhibition was 11.2% (inactive).
With `O=C(CCS(=O)(=O)Cc1ccccc1F)NCCCN1CCCCC1` the inhibition was -0.3% (inactive).
In the case of `COc1ccc(NC(=O)Nc2cccc3cccnc23)cc1`, the inhibition is reported as -39.1% (inactive).
For `O=C(NCc1ccco1)C1(c2ccc(Cl)cc2)CCCC1`, the inhibition was 58.8% (active).
In the case of `COc1ccc(CNc2ccc3c(c2)CCC3)cc1OC`, the inhibition is reported as 7.2% (inactive).
With `Cc1ccc(C(C)C)c(OCc2nnc(SCC(=O)Nc3nccs3)n2C)c1` the inhibition was 3.8% (inactive).
In the case of `COc1ccc(Cn2c(=O)sc3ccccc32)cc1OC`, the inhibition is reported as 29.2% (inactive).
`Cc1cc(C)c2c(n1)nn1c(-n3ccnc3)cc(C)nc21` was tested, and the inhibition was -4.3% (inactive).
`COc1cc2c(cc1OC)C(C(=O)NCc1ccco1)C1c3ccccc3CCN1C2=O` (stereo not given) was tested, and the inhibition was 42% (inactive).
In the case of `CC1CCN(CC(=O)c2c[nH]c3ccccc23)CC1`, the inhibition is reported as 4.9% (inactive).
For `CN(CC(=O)NC1CCCCC1)S(=O)(=O)c1ccc(Br)s1`, the inhibition was -17.7% (inactive).
With `CCC1=C/C(=C\c2ccc3c(c2)OCO3)C(=O)S1` the inhibition was 16.7% (inactive).
With `COc1ccc(-n2nnnc2SCC(=O)c2ccc(OC)c(OC)c2)cc1` the inhibition was 45.6% (inactive).
In the case of `CC(=O)NC1=NC(=O)CS1`, the inhibition is reported as 11.7% (inactive).
With `O=C(Nc1nnc(C2CC2)s1)c1ccccn1` the inhibition was -32.1% (inactive).
With `COc1cc(/C=C2/C(=O)ON=C2C)ccc1OCc1ccccc1F` the inhibition was -5.4% (inactive).
With `CCSc1nnc(NC(=O)c2ccc(C)cc2)s1` the inhibition was 38% (inactive).
`O=C(NCCCCc1ccccc1)C1CC(c2ccc([N+](=O)[O-])cc2)=NO1` (stereo not given) was tested, and the inhibition was 14.2% (inactive).
For `Cc1cc(C)nc(NC2=NCC(=O)N2c2ccc(Cl)cc2)n1`, the inhibition was -8.5% (inactive).
In the case of `O=C(NC1CCCC1)c1ccc(Br)s1`, the inhibition is reported as 33.9% (inactive).
With `Cc1cccc2c1N(CC(=O)OC(C)C)C(=O)C2=O` the inhibition was 8% (inactive).
In the case of `CCOC(=O)N1CCN(C(=O)CN(C2CCCCC2)S(C)(=O)=O)CC1`, the inhibition is reported as 0.7% (inactive).
`COc1ccc(C2C(C(C)=O)=C(O)C(=O)N2c2nccs2)cc1` (stereo not given) was tested, and the inhibition was 5% (inactive).
`CC12CN(Cc3ccccc3)CC(C)(CN(Cc3ccccc3)C1)C2=NO` was tested, and the inhibition was -1.5% (inactive).
`COc1ccc(OC)c(C(=O)c2ccc(C(=O)O)cc2)c1` was tested, and the inhibition was 9.5% (inactive).
In the case of `COc1ccc(CNC(=O)C2CCN(S(=O)(=O)N3CCOCC3)CC2)cc1`, the inhibition is reported as -2.7% (inactive).
For `Cc1[nH]c2ccc(S(N)(=O)=O)cc2c1C`, the inhibition was -42.1% (inactive).
For `CCCS(=O)(=O)N1CCCC(C(=O)NCc2ccco2)C1` (stereo not given), the inhibition was 0.9% (inactive).
For `CC(C)Cc1ccc(S(=O)(=O)N2CCN(C(=O)c3ccco3)CC2)cc1`, the inhibition was 17% (inactive).
With `O=C(Cn1nnc2ccccc2c1=O)Nc1cc(C(F)(F)F)ccc1N1CCOCC1` the inhibition was 60.7% (active).
In the case of `COc1cccc(-c2nc3cc(C)ccc3o2)c1`, the inhibition is reported as 53.3% (active).
For `CCCC(NS(=O)(=O)c1ccc(OC)cc1)C(=O)O` (stereo not given), the inhibition was 12.5% (inactive).
In the case of `Cn1nc(C(F)(F)F)c(C(=O)Nc2cccc(C(F)(F)F)c2)c1SCc1ccc(Cl)cc1`, the inhibition is reported as 97.5% (active).
In the case of `O=S(=O)(NCc1ccccc1Cl)c1cnc[nH]1`, the inhibition is reported as 28.8% (inactive).
`CCN1C(=O)CS/C1=N\c1nccs1` was tested, and the inhibition was 17.8% (inactive).
With `COc1ccc(-c2nnc(SCC(=O)NC3CCCCC3)o2)cc1OC` the inhibition was 7% (inactive).
For `CCN(CC)P(=O)(C(NC(=O)OC)C(F)(F)C(F)(F)C(F)(F)C(F)F)N(CC)CC` (stereo not given), the inhibition was 21% (inactive).
For `CCOC(=O)c1nc(Nc2ccc(C(=O)OC)cc2)c2ccccc2n1`, the inhibition was 59.5% (active).
In the case of `O=C(CC(Cc1ccccc1)C(=O)O)NCCc1ccc2c(c1)OCO2` (stereo not given), the inhibition is reported as 75.5% (active).
In the case of `COc1ccc(OC)c(C2N(c3ccccn3)C(=O)C3CCCN32)c1` (stereo not given), the inhibition is reported as 10.9% (inactive).
In the case of `CC(C)NC(=O)C(=O)N/N=C/c1ccco1`, the inhibition is reported as -20.6% (inactive).
`O=C(CN1CCOCC1)Nc1ccc(NC(=O)CN2CCOCC2)c(Cl)c1` was tested, and the inhibition was -1.8% (inactive).
With `Nc1ccc(-c2sc(N)nc2-c2ccccc2)cc1` the inhibition was 12.4% (inactive).
In the case of `Cc1ccc(N(C(=O)CC2NC(=O)NC2=O)C2(C(=O)NC3CCCC3)CCCCC2)cc1` (stereo not given), the inhibition is reported as 46.4% (inactive).
With `COc1ccc(-c2nc3n(c2Br)CCC3)cc1` the inhibition was 2.9% (inactive).
`Cc1cccc(C(=O)Nc2nnc(Cc3c[nH]c4ccccc34)s2)c1` was tested, and the inhibition was -4.3% (inactive).
For `COc1ccc(C)cc1S(=O)(=O)NCCc1ccccc1`, the inhibition was 75.9% (active).
For `CC12C(=O)N(n3cnnc3)C(=O)C1C1C=CC2C1` (stereo not given), the inhibition was 1.9% (inactive).
For `Cn1c(=O)c2c(nc(NCCc3ccccc3)n2Cc2ccccc2)n(C)c1=O`, the inhibition was 5.6% (inactive).
For `CCOc1cc(-c2noc(CCC(=O)N3CCOCC3)n2)ccc1OC`, the inhibition was -11.7% (inactive).
`COc1cccc(CNc2nc3nc4c(c(=O)n3[nH]2)CCC4)c1` was tested, and the inhibition was 15.1% (inactive).
In the case of `Cc1cnc(NC(=O)CSc2nnc(-c3ccc(Cl)cc3Cl)n2N)s1`, the inhibition is reported as 46.7% (inactive).
For `O=C(/C=C/c1ccco1)Nc1ccc(Oc2ccccc2)cc1`, the inhibition was 11.5% (inactive).
For `COc1ccc(-c2noc(-c3ccc(C)cc3)n2)cc1`, the inhibition was -13.8% (inactive).
`Cc1nc(C)c2c(c1C(F)(F)F)-c1ccccc1C2(F)F` was tested, and the inhibition was -9.6% (inactive).
`CCn1c(=O)c(=O)n(CC)c2cc(S(=O)(=O)N3CCc4ccccc43)ccc21` was tested, and the inhibition was 96.5% (active).
`Cc1cc(C(C)(C)C)oc1C(=O)N(CC(=O)NC1CCCC1)Cc1ccc(Cl)cc1` was tested, and the inhibition was -11.5% (inactive).
For `CN(C)/C=C(/C(=O)c1ccc(Cl)cc1)S(=O)(=O)c1ccccc1`, the inhibition was -9.5% (inactive).
With `Cc1ccc(C2=NN(C)c3nc4ccccc4n3C2)cc1` the inhibition was 6.9% (inactive).
For `COc1ccccc1N1CCN(Cc2nnnn2CCc2ccccc2)CC1`, the inhibition was 75% (active).
In the case of `Cc1onc(-c2c(Cl)cccc2Cl)c1C(=O)c1c[nH]c(C(=O)NC2CC2)c1`, the inhibition is reported as 7.6% (inactive).
With `COc1ccc2[nH]c(=O)c(CN(CC3CCCO3)C(=O)Nc3ccccc3)cc2c1` (stereo not given) the inhibition was 19.4% (inactive).
With `Cc1ccc(C)c(N2CCN(S(=O)(=O)c3ccc4c(c3)oc(=O)n4C)CC2)c1` the inhibition was 88.4% (active).
In the case of `CC1CCN(C(=O)Cn2cc(C(=O)c3ccco3)c3ccccc32)CC1`, the inhibition is reported as 28.3% (inactive).
In the case of `O=C(Nc1cc2ccccc2oc1=O)C1CCCCC1`, the inhibition is reported as 3.6% (inactive).
`Cc1ccc(Cc2nc(-c3cccc(C)c3)no2)cc1` was tested, and the inhibition was -9.2% (inactive).
In the case of `CCOc1ccccc1C1CC(c2ccccc2)Nc2nc(N)nn21` (stereo not given), the inhibition is reported as 12.8% (inactive).
In the case of `COc1ccc(COC(=O)c2n[nH]c3ccccc23)cc1F`, the inhibition is reported as 54.1% (active).
In the case of `Cc1ccc(-c2nc(COC(=O)c3c(C)noc3C)cs2)cc1`, the inhibition is reported as 28% (inactive).
`O=C(Nc1cnn(Cc2ccc(Cl)cc2)c1)C1CCCC1` was tested, and the inhibition was 56.1% (active).
In the case of `O=S(=O)(c1cnccc1N1CCN(/N=C/c2ccc(Br)cc2)CC1)N1CCCCC1`, the inhibition is reported as -9.2% (inactive).
With `CCN1C(=O)/C(=C2\SC(N3CCCCC3)=NC2=O)c2ccccc21` the inhibition was -20.1% (inactive).
With `Cc1ccc2[nH]c(=O)c(-c3nc4c(C)cccn4c3NCc3ccco3)cc2c1` the inhibition was 13% (inactive).
For `Cc1ccc(Cn2ccc(NC(=O)c3cc(C(C)C)on3)n2)cc1`, the inhibition was 97.5% (active).
`Cc1cc(C)n(-c2nc(SCC(=O)N3CCCC3)c3c4c(sc3n2)CCCC4)n1` was tested, and the inhibition was 78.8% (active).
